{"source": "PubChem BioAssay AID687014", "about": "(The Scripps Research Institute Molecular Screening Center, 2013)", "note": "Hit rate of the full screen: of about 370,000 compounds, about 6,800 (1.8%) were called active.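 How the source made its calls: active means activation above a cutoff set at the mean of all screened compounds plus 3 SD (cut at about 10% in these data); inactive means the rest.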 Many of the other results were omitted from the sample, so actives are more common in it than they were.", "data": [{"system": "Nuclear hormone receptor DAF-12 (Heterodera glycines), GAL4 fusion", "experiment": "H. glycines DAF-12 receptor agonists, primary screen, cell-based, luminescence, HEK293, GAL4 fusion, UAS-luciferase (AID 687014);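 further: 0% = DMSO wells and 100% = sodium butyrate wells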", "settings": "HEK293 GAL4-hgDAF12 UAS-luciferase reporter, agonist luminescence; at 6.8 µM; hits give high values; normalized to butyrate control", "values": [{"smiles": "Cc1cccc(NC(=O)c2cc3c(C)nn(-c4ccccc4)c3s2)c1", "activation": "3.47% (inactive)"}, {"smiles": "CC(C)(C)c1cnnn1-c1ccc([N+](=O)[O-])cc1", "activation": "-1.27% (inactive)"}, {"smiles": "N#CCC[C@H]1CC[C@]2(CCCN(Cc3ccc(Cl)cc3)C2)O1", "activation": "-2.81% (inactive)"}, {"smiles": "O=C(NCc1cccnc1)c1nc(-c2cccs2)no1", "activation": "4.85% (inactive)"}, {"smiles": "Cc1c(Cl)c([N+](=O)[O-])nn1Cc1ccc(C(=O)N/N=C\\c2cc(Cl)ccc2O)o1", "activation": "0.23% (inactive)"}, {"smiles": "O=S(=O)(NCCc1csc(-c2ccccc2)n1)c1cccnc1", "activation": "-0.11% (inactive)"}, {"smiles": "Cc1cccc(NC(=O)N(Cc2cc3cc(C)cc(C)c3[nH]c2=O)CC2COCCO2)c1", "note": "(stereo not given)", "activation": "11.3% (active)"}, {"smiles": "CC1(c2ccc(Cl)cc2)NC(=O)N(CC(=O)c2ccc3c(c2)OCO3)C1=O", "note": "(stereo not given)", "activation": "-1.6% (inactive)"}, {"smiles": "Nc1ncnc2c1ncn2[C@@H]1O[C@H](C(=O)N2CCSC2)[C@@H](O)[C@H]1O", "activation": "-0.23% (inactive)"}, {"smiles": "CC1CN(C(=S)Nc2ccc(S(N)(=O)=O)cc2)CC(C)O1", "note": "(stereo not given)", "activation": "0.5% (inactive)"}, {"smiles": "Cc1cc(C(=O)CSc2nc(N)cc(=O)[nH]2)c(C)n1-c1cccc(F)c1", "activation": "-3.64% (inactive)"}, {"smiles": "COC(=O)C1=C(C)N(Cc2ccccc2C(F)(F)F)C(=NCc2ccc(C(F)(F)F)cc2)NC1c1ccc(F)cc1", "note": "(stereo not given)", "activation": "0.87% (inactive)"}, {"smiles": "CCOC(=O)[C@@]12CCC3=C1N(CCC3)C(=O)[C@H](CC(=O)N1CCN(C(=O)c3ccco3)CC1)C2", "activation": "-0.79% (inactive)"}, {"smiles": "COC(=O)C[C@H]1CC[C@H]2[C@H](COc3ccc(NC(=O)C4CC4)cc3C(=O)N2C)O1", "activation": "1.59% (inactive)"}, {"smiles": "NC(=O)c1c(NC(=O)c2ccccc2)sc2c1CCCC2", "activation": "13.5% (active)"}, {"smiles": "COCCN(C(=S)Nc1ccccc1OC)C1CCN(C(C)C)CC1", "activation": "-3% (inactive)"}, {"smiles": "C/C(=N\\Nc1nc2ccccc2[nH]1)c1cccs1", "activation": "12.3% (active)"}, {"smiles": "COc1ccc(-c2cn3ccsc3n2)cc1", "activation": "14.1% (active)"}, {"smiles": "CC(C)c1ccc(C(=O)NCCCc2ccccc2)cc1", "activation": "9.47% (inactive)"}, {"smiles": "CCCC1CCC2(CCCN2CCOC(=O)NCc2ccccc2)CC1", "note": "(stereo not given)", "activation": "-0.9% (inactive)"}, {"smiles": "Cc1cc(Br)cn2c(Cc3ccccc3C(F)(F)F)c(-c3ccc(Cl)cc3)nc12", "activation": "0.95% (inactive)"}, {"smiles": "O=C(Nc1ccon1)c1sc2ccccc2c1Cl", "activation": "11.2% (active)"}, {"smiles": "C[C@H](CO)N1C[C@H](C)[C@@H](CN(C)C(=O)Nc2ccccc2F)OCc2cn(nn2)CCCC1=O", "activation": "4.8% (inactive)"}, {"smiles": "COC(=O)C1=C(C)N(Cc2ccc(F)cc2)C(=S)NC1c1cccc(Cl)c1", "note": "(stereo not given)", "activation": "-2.2% (inactive)"}, {"smiles": "N#CC1=C(N)N(c2ccc(F)cc2)C(=O)C1", "activation": "-1.83% (inactive)"}]}]}
